41 compounds from ChEMBL document CHEMBL4888484, “Replenishing the malaria drug discovery pipeline: Screening and hit evaluation of the MMV Hit Generation Library 1 (HGL1) against asexual blood stage Plasmodium falciparum ,using a nano luciferase reporter read-out” (2022) can be followed below.

In all, about 150,000 compounds went through this assay and about 540 (0.36%) showed an effect of 50% or more. What follows is part of a selection rich in strong results, with near analogues and random picks from the rest.

In the assay the test system is Plasmodium falciparum. The assay can be described thus: Primary screen in NF54 nanoGlo assay, in single point, at 2uM, 72h; a lower Z score goes with more inhibition. Type of assay: functional, Erythrocyte. Particulars: timepoint 72 hour.
For the compound `COc1ccc(N(Cc2c(C)noc2C)Cc2c(C)noc2C)cc1`, the “% Inhibition” value was -5% and the Z score is 0.44.

On to `Cc1cccc(NC(=O)[C@H]2CCN(c3cn[nH]c(=O)c3)C2)c1`, for which the “% Inhibition” value came out at 52% and the Z score was -0.4.

In the case of `Cc1ccncc1C(=O)N1CCC(CCn2c(C)cnc2C2CC2)CC1`, the “% Inhibition” value is on record as -3% and the Z score is recorded as 0.37.

As to `OCc1cc(CO)c(O)c(CCc2ccccc2)n1`, the “% Inhibition” value came out at -7% and the Z score is 1.32.

For `COCCN(Cc1cc2ccc(Cl)cc2nc1N1CCC[C@H](CO)C1)C(=O)c1sccc1C`, the “% Inhibition” value was 2% and the Z score is recorded as -0.41.

Turning to `Nc1ccc(-c2ccc(NC3CCCC3)nn2)cn1`, the “% Inhibition” value is given as -16% and the Z score is 1.48.

Turning to `COc1nccc2c(NCc3cn(C(C)(C)C)nn3)cccc12`, the “% Inhibition” value is listed as 5% and the Z score was -1.

In the case of `CC(=O)Nc1ccc(-c2nc(-c3cccnn3)no2)c(C)c1`, the “% Inhibition” value is on record as -22% and the Z score is given as 2.61.

With `COc1ccc2c(O)cc(-c3ccccc3)nc2c1`, the “% Inhibition” value is given as 37% and the Z score came to -0.12.

Take `CC[C@H](C)NC(=O)COc1ccc(Cl)cc1C(N)=O`: the “% Inhibition” value is -8% and the Z score was determined as 0.84.

In the case of `CN(C)c1nc(N[C@H]2CCS(=O)(=O)C2)ncc1F`, the “% Inhibition” value is listed as -3% and the Z score was 0.33.

For the compound `CN(CCCn1ccnc1)C(=O)c1ccnc(N(C)C)c1`, the “% Inhibition” value was -12% and the Z score is on record as 1.13.

As for `NC(=O)[C@@H]1CCCN1C(=O)c1ccnc(OC2CCCCC2)c1`, the “% Inhibition” value is recorded as 53% and the Z score was 0.89.

Consider `COc1c[nH]c(C(=O)NC2CCCC2)cc1=O`, for which the “% Inhibition” value was -5% and the Z score was 0.85.

`COc1cccc(-c2nc(C)c(C(=O)Nc3nc(C(C)C)n[nH]3)s2)c1`: the “% Inhibition” value is reported as 68% and the Z score is on record as -7.28.

On to `Cc1ccccc1CN[C@H]1CCCOCC1`, for which the “% Inhibition” value came to -4% and the Z score was 0.53.

As to `CCOC(=O)N1CCC(C)(CN2CCS(=O)(=O)C[C@@H](C)C2)CC1`, the “% Inhibition” value is given as -13% and the Z score worked out at 1.46.

Turning to `CC(=O)Nc1c(-c2ccc(C)cc2)c(C)nn1-c1ccc(C(=O)Nc2cc(C)ccn2)cc1`, the “% Inhibition” value was 59% and the Z score is -6.89.

For `CC(C)Cn1c(CC2(CC(=O)NC3CCOCC3)CCCC2)nc2cccnc21`, the “% Inhibition” value is -12% and the Z score is 1.81.

In the case of `COc1c(C)cnc(Cn2cnc(N)n2)c1C`, the “% Inhibition” value is reported as 8% and the Z score stood at -0.99.

For the compound `O=C(NCCOc1ccccc1)NCCOc1ccccc1`, the “% Inhibition” value is on record as 1% and the Z score was determined as -0.22.

For the compound `Cc1nc(NC(=O)NCCn2ncnn2)sc1C`, the “% Inhibition” value worked out at 31% and the Z score is given as -4.22.

Regarding `Cc1ccc(NC(=O)c2c(C)nc3sc(C(=O)NCc4ccccc4)c(N)c3c2-c2cccnc2)c(C)c1`, the “% Inhibition” value turned out to be 21% and the Z score was -3.35.

Take `CCCC1CCC(c2ccc(OC(=O)c3cccc(C(=O)OC)n3)cc2)CC1` (configuration not stated): the “% Inhibition” value was -10% and the Z score is given as 1.93.

As for `Cc1ccccc1CC(=O)N[C@H]1CCCCNC1=O`, the “% Inhibition” value is recorded as 0% and the Z score was 0.03.

Take `CN1CC[C@H](N(C)C(=O)c2ccc(-c3ccc4c(=O)[nH]ccc4c3)cc2)C1`: the “% Inhibition” value was -4% and the Z score was 0.47.

Regarding `COc1ccc(F)c(-c2cc(N)nc(N(C)C)n2)c1`, the “% Inhibition” value was determined as -15% and the Z score is recorded as 2.16.

Consider `Cc1cccc(C(=O)N=C(N)Nc2nc3ccccc3s2)c1`, for which the “% Inhibition” value is -8% and the Z score was 0.72.

Consider `c1ccc(-c2nc(C[n+]3ccc4c(c3)CCCC4)cs2)cc1`, for which the “% Inhibition” value stood at 63% and the Z score was -6.15.

For the compound `CCOC(=O)c1ccc(NC(=O)CC2CCC2)cn1`, the “% Inhibition” value was 3% and the Z score worked out at -0.29.

As to `Cc1nn(-c2nc3ccccc3[nH]2)c2c1[C@@H](c1cccnc1)CC(=O)N2`, the “% Inhibition” value is reported as 68% and the Z score was -14.32.

For the compound `O=C(COc1ccc(Cl)cc1)NC1CCN(Cc2ccccc2)CC1`, the “% Inhibition” value is listed as -10% and the Z score is listed as 0.93.

As to `O=C1O[C@H]2CN(CCCc3ccccc3)C[C@H]2N1Cc1ccccn1`, the “% Inhibition” value is -16% and the Z score stood at 1.43.

Regarding `Cc1cccc(CN(Cc2cccc(C)n2)C[C@H]2CCCCO2)n1`, the “% Inhibition” value stood at 90% and the Z score is -9.86.

In the case of `COc1ccc(-c2cc(OC(F)(F)F)ccc2O)nn1`, the “% Inhibition” value is -8% and the Z score is given as 1.53.

On to `C[C@H]1CCN(Cc2ccncc2)CCN1Cc1ccccc1`, for which the “% Inhibition” value is listed as -16% and the Z score is on record as 3.16.

For `Cc1nc2ccc(NC(=O)C3C4C=CC(C4)C3C(=O)O)cc2s1` (configuration not stated), the “% Inhibition” value was 7% and the Z score is listed as -1.15.

On to `O=S1(=O)CCC(CNC2CCc3ccc(F)cc32)C1` (configuration not stated), for which the “% Inhibition” value was -8% and the Z score is given as 1.29.

For the compound `COc1ccc(CNC(=O)CCc2c(C)nn(-c3ccc4nnc(C)n4n3)c2C)c(OC)c1`, the “% Inhibition” value was 5% and the Z score is reported as -0.63.

As for `CCN(CC)c1ccc(CNC(=O)[C@H](C)c2c(C)noc2C)cc1F`, the “% Inhibition” value came out at -12% and the Z score was 1.74.

As for `O=C(c1n[nH]c2c1CCCCCC2)N1CCC(c2nc(C3CCOCC3)no2)CC1`, the “% Inhibition” value was -3% and the Z score is listed as 0.4.

In general, % Inhibition refers to the relative decrease from the control value, in per cent.
